# Compounds without any hit were thinned out: in the full panel of roughly 83,000, 20% have a hit.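 96-well plates, one dose, 48 hours. Percent growth reported; active if below 10.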 A number with no mark means an inactive call. Calls of active or inactive are those of the source.
# Tests used:
# Experiment in all cases: NCI-60 one-dose screen, 48 h (100 = growth as untreated, 0 = no growth, -100 = all killed)
# Details in all cases: 10 µM unless noted
# NCI-H23 lung = tested on: NCI-H23 lung
# NCI-H226 lung = tested on: NCI-H226 lung
# NCI-H322M lung = tested on: NCI-H322M lung
# HOP-62 NSCLC = tested on: HOP-62 NSCLC
# NCI-H460 lung = tested on: NCI-H460 lung
# HOP-92 NSCLC = tested on: HOP-92 NSCLC
# NCI-H522 lung = tested on: NCI-H522 lung
# A549/ATCC NSCLC = tested on: A549/ATCC NSCLC
# 786-0 renal = tested on: 786-0 renal
# COLO 205 colon = tested on: COLO 205 colon
# DU-145 prostate = tested on: DU-145 prostate
# K-562 leukemia = tested on: K-562 leukemia
# MALME-3M melanoma = tested on: MALME-3M melanoma
# MDA-MB-231 breast = tested on: MDA-MB-231 breast
# RXF 393 renal = tested on: RXF 393 renal
# SF-268 CNS = tested on: SF-268 CNS
# SF-295 CNS = tested on: SF-295 CNS
# SF-539 CNS = tested on: SF-539 CNS
# UACC-257 melanoma = tested on: UACC-257 melanoma
# M14 melanoma = tested on: M14 melanoma
SMILES,growth (NCI-H23 lung),growth (NCI-H226 lung),growth (NCI-H322M lung),growth (HOP-62 NSCLC),growth (NCI-H460 lung),growth (HOP-92 NSCLC),growth (NCI-H522 lung),growth (A549/ATCC NSCLC),growth (786-0 renal),growth (COLO 205 colon),growth (DU-145 prostate),growth (K-562 leukemia),growth (MALME-3M melanoma),growth (MDA-MB-231 breast),growth (RXF 393 renal),growth (SF-268 CNS),growth (SF-295 CNS),growth (SF-539 CNS),growth (UACC-257 melanoma),growth (M14 melanoma)
CO[C@@H](C(=O)N1Cc2[nH]nc(NC(=O)c3ccc(N4CCN(C)CC4)cc3)c2C1)c1ccccc1,36.8%,37.3%,-0.392% (active),-6.89% (active),4.44% (active),-63.8% (active),12.6%,19.1%,10.7%,-88.2% (active),17.6%,6.59% (active),48.6%,9.92% (active),-36.4% (active),1.17% (active),31.7%,-4.34% (active),14.2%,35.8%
N#CC[C@H](C1CCCC1)n1cc(-c2ncnc3[nH]ccc23)cn1,71.5%,33.7%,76.2%,45.1%,54.7%,41.5%,37.9%,43.8%,54.7%,37%,62.8%,70.4%,97%,60.4%,15.9%,59.8%,76.6%,67.4%,78.9%,77.9%
CNC(=O)c1cc(COc2nnc(Nc3ccc(Cl)cc3)c3ccoc23)ccn1,62.2%,21.3%,45.4%,-75.2% (active),31.2%,-5.53% (active),10.4%,35.3%,-27.1% (active),72.4%,31.9%,69.7%,22.4%,18.5%,43.1%,14.2%,10.4%,-65.6% (active),33.3%,78.9%
FC(F)c1nc2ccccc2n1-c1nc(N2CCOCC2)nc(N2CCOCC2)n1,0.202% (active),-3.17% (active),-22.6% (active),-15.1% (active),7.27% (active),-32.2% (active),-1.95% (active),-17.2% (active),-32.8% (active),-25.1% (active),6.49% (active),13.1%,-26.7% (active),15.7%,-44.5% (active),2.79% (active),-44.6% (active),-45.3% (active),-27.3% (active),3% (active)
COc1cc2c(Nc3ccc(Br)cc3F)ncnc2cc1OCC1CCN(C)CC1,52.5%,57.5%,6.72% (active),19.5%,39.9%,-12.9% (active),-31.3% (active),22.9%,15.3%,-13.9% (active),33%,3.22% (active),-52.3% (active),9.67% (active),-38.2% (active),30.5%,45.8%,-58.4% (active),-85.9% (active),-82.5% (active)
O=C(O)c1ccc(Nc2ncc3c(n2)-c2ccc(Cl)cc2C(c2c(F)cccc2F)=NC3)cc1,64.9%,51.7%,89%,37.7%,39.5%,54.4%,29.9%,30%,63%,2.8% (active),72.1%,23.3%,76.5%,51.7%,43.8%,52.6%,39.3%,59.4%,46.4%,57.5%
CN1CC[C@H](c2c(O)cc(O)c3c(=O)cc(-c4ccccc4Cl)oc23)[C@H](O)C1,-17.3% (active),3.69% (active),-5.32% (active),-17.2% (active),3.22% (active),-6.87% (active),-23.9% (active),5.9% (active),7.41% (active),-55% (active),9.08% (active),6.14% (active),-45.3% (active),1.35% (active),-65.5% (active),4.21% (active),8.48% (active),-28% (active),-23.8% (active),-50.1% (active)
COc1ccc(-c2ccc3c(N4CCOC[C@@H]4C)nc(N4CCOC[C@@H]4C)nc3n2)cc1CO,20.3%,-9.74% (active),-5.27% (active),-12.9% (active),8.4% (active),-21.1% (active),8.31% (active),-12.6% (active),2.33% (active),-14.1% (active),11.6%,12.8%,-8.07% (active),13%,-27.5% (active),14.9%,-35% (active),-39.2% (active),-24.8% (active),6.2% (active)
CN(C)C/C=C/C(=O)Nc1cc2c(Nc3ccc(F)c(Cl)c3)ncnc2cc1O[C@H]1CCOC1,-11.7% (active),-7.37% (active),-16.4% (active),-10.8% (active),4.3% (active),-11.5% (active),-55.6% (active),3.14% (active),8.66% (active),-65.1% (active),-7.97% (active),0.783% (active),-75.1% (active),-13.7% (active),-22% (active),6.2% (active),29.8%,-84.6% (active),-70.7% (active),-82.8% (active)
C[C@@]1(C(=O)Nc2ccc(F)nc2)CCCN1c1nc(Nc2cc(C3CC3)[nH]n2)c2cccn2n1,20.5%,30.1%,15.3%,11.3%,14.5%,-45.5% (active),40.9%,21.9%,5.48% (active),-49.3% (active),38.9%,27.3%,55.3%,20.7%,-45.9% (active),15.5%,-13.2% (active),16.3%,22.1%,21.6%
O=C(NOC[C@H](O)CO)c1ccc(F)c(F)c1Nc1ccc(I)cc1F,19.6%,49.5%,12.3%,27.7%,54%,-28% (active),44.8%,21.4%,71.2%,0.302% (active),58.7%,29.2%,-11.7% (active),20.9%,2.18% (active),60.1%,75%,64.2%,-26.8% (active),3.66% (active)
COc1cccc(NC(=O)Nc2ccc(Nc3ncnc4sc5c(c34)CCN(C(=O)CCl)C5)cc2)c1,96.7%,88.9%,96.8%,88.7%,98.1%,97.1%,71.6%,91%,103%,104%,118%,91.3%,116%,92.7%,99.1%,91.3%,98.1%,106%,93.4%,101%
COCc1c(-c2ccc(NC(=O)Nc3cc(C(F)(F)F)ccc3F)c(F)c2)c2c(N)ncnn2c1CN1CCOCC1,-53.4% (active),-7.25% (active),-17% (active),-58.9% (active),-47.2% (active),-32.8% (active),-55.3% (active),-18.8% (active),-43.5% (active),-88.8% (active),-4% (active),1.74% (active),-37% (active),-50% (active),-88.4% (active),-14.5% (active),-54.2% (active),-71.5% (active),-9.75% (active),-41% (active)
CC(C)[C@@H]1CC[C@@H]2[C@@H]1[C@H](OC(=O)/C=C/c1ccccc1)[C@]1(C(C)C)C[C@@H](OC(=O)CO)[C@@]2(C)O1,83.1%,63.2%,105%,87.4%,89.3%,68.6%,65.9%,71.4%,78.1%,84.6%,86%,78.3%,80.3%,77.7%,23.4%,56.8%,92.2%,97.1%,84.1%,95.8%
Nc1cc(C(F)(F)F)c(-c2cc(N3CCOCC3)nc(N3CCOCC3)n2)cn1,-11.8% (active),-10.6% (active),-18.3% (active),-40.8% (active),-12.9% (active),-42.2% (active),-51.7% (active),-44.8% (active),-9.19% (active),-61.3% (active),3.11% (active),0.801% (active),-60.8% (active),-1.72% (active),-39.7% (active),6.65% (active),-46.8% (active),-57% (active),-49.5% (active),-62.1% (active)
COc1ccc(Br)cc1NC(=O)Nc1cccc2c1ccn2Cc1ccnc(N)c1,55.1%,22.2%,32.7%,-44.7% (active),14.6%,-7.4% (active),-50.9% (active),18.9%,31.2%,-57.5% (active),58.7%,4.41% (active),42.1%,-2.75% (active),16.3%,47.5%,-6.47% (active),27.5%,32.5%,-30.2% (active)
